In the library only some 19% were active in any assay of this set; here they are far more common.
HT1080 IDH1KD tx – qHTS for induction of synthetic lethality in tumor cells producing 2HG: qHTS for the HT-1080-IDH1KD cell line; HT-1080 IDH1 knockdown viability, ATP luminescence, 48 h; Potency, µM (series often up to 46.1 µM), for inactives: at the top dose activity, negative = toxicity, most hits filed as cytotoxic; actives 2% (n = 360,000);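 note: 0% = DMSO wells and -100% = cell-free medium wells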
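Viability of IDH1-knockdown HT-1080 fibrosarcoma cells was assessed by CellTiter-Glo after 48 h at 37 °C with titrated compound; concentration-effect curves were classified by fit quality and response size.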
HT1080NT lethal – qHTS for induction of synthetic lethality in tumor cells producing 2HG: qHTS for the HT-1080-NT fibrosarcoma cell line; HT-1080-NT fibrosarcoma viability, CellTiter-Glo ATP luminescence, 48 h; AID 686970, 2013; Potency, µM (titrated, usually from 46.1 µM), for inactives: top-dose activity, negative = less viability, hits mostly cytotoxic; actives 1.6% (n = 360,000);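 note: NT is the 2HG producing partner of a matched IDH1 knockdown line; 0% = DMSO-treated cells and -100% = media-only wells without cells; nearly all actives have a fitted effect of over 55% in size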
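Viability by CellTiter-Glo luminescence after 48 h compound exposure at 37C of HT-1080-NT cells (750/well, RPMI, 5% FBS). % activity scaled between DMSO wells and medium-only wells, then curve-fitted and categorized by curve class.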
KB-V1 cytotox – qHTS assay for MDR1-selective chemotherapeutics: Primary screen using the drug-selected MDR subline cells KB-V1; KB-V1 MDR cells viability, CellTiter-Glo, 72 h; Potency, µM (doses to about 46.1 µM), most hits filed as cytotoxic; AID 1347076, 2019; actives 3.4% (n = 400,000); note: nearly all actives have a fitted effect of over 60% in size
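Following 72 h at 37 degrees C with compound, KB-V1 cell viability was read by CellTiter-Glo luminescence, medium being phenol-red-free DMEM plus 10% FBS; concentration-response parameters came from normalized, curve-fitted qHTS data.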
KB-3-1 tox – qHTS assay for MDR1-selective chemotherapeutics: Primary screen using the parental adenocarcinoma cell KB-3-1 | AID 1347075, 2019 | KB-3-1 viability, CellTiter-Glo ATP luminescence, 72 h | Potency, µM (doses to about 46.1 µM), usual class: cytotoxic | actives 1.4% (n = 400,000); note: nearly all actives have a fitted effect of over 60% in size
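72 h, 37 °C compound treatment of KB-3-1 parental cells; CellTiter-Glo added, 10 min, luminescence read. Data corrected against DMSO-only plates and normalized before curve fitting.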
DT40 TDP1 no CPT – qHTS for Inhibitors of human tyrosyl-DNA phosphodiesterase 1 (TDP1): qHTS in cells in absence of CPT | DT40 Tdp1-/- hTDP1 cells, no CPT, ATP luminescence, 48 h | Potency, µM (top dose mostly 46.2 µM), for inactives: at the highest dose activity change, negative = growth inhibition, actives largely listed as inhibitors | actives 15% (n = 420,000) | AID 686978, 2013; note: nearly all actives have a fitted effect of over 55% in size
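Cells were dispensed at 400 per well, compounds added by pin tool, plates incubated ≥48 hr at 37 °C, then CellTiter-Glo added for 30 min at room temperature before luminescence reading. Line: DT40 Tdp1-/- complemented with hTDP1; camptothecin omitted.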
DT40 TDP1 CPT – qHTS for Inhibitors of human tyrosyl-DNA phosphodiesterase 1 (TDP1): qHTS in cells in presence of CPT; actives 12% (n = 420,000); chicken DT40 Tdp1-/-;hTDP1 cells + 20 nM CPT, ATP luminescence, 48 h; Potency, µM (doses to about 46.2 µM), for inactives: at the highest dose activity change, negative = growth inhibition, most hits filed as inhibitors; AID 686979, 2013; note: nearly all actives have a fitted effect of over 55% in size
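Chicken DT40 Tdp1-/- cells complemented with human TDP1, 400 cells/well, exposed to compounds plus 20 nM camptothecin for at least 48 h at 37 C; viability read as ATP content by CellTiter-Glo luminescence.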
An asterisk follows results filed as active; i = inactive; ? = inconclusive; nt = no result given; [ ] = remark or other dose. Calls come from the whole dose curve; as a rule, active = well fitted curve in the direction sought with a large enough effect; inconclusive = small, poorly fitted or top-dose-only effect, or another doubt; inactive = no such curve, though single readings can be large; an effect the other way counts as inactive or inconclusive. Unless noted, % is set by controls: 0 for no effect and ±100 for the full control effect; potency is the fitted concentration of half-maximal effect.

SMILES | HT1080 IDH1KD tx | HT1080NT lethal | KB-V1 cytotox | KB-3-1 tox | DT40 TDP1 no CPT | DT40 TDP1 CPT
CC(=O)c1cc2c(cc1NC(=O)CSc1nnc(C3CC3)n1C)OCO2 | 2% | 9% | i | i | 15% | 22%
CC(CCc1ccc(O)cc1)NCCC(c1ccccc1)c1ccccc1 (configuration not stated) | 21µM* | 21µM* | ? | ? | 5.2µM* | ?
FC(F)(F)c1nc(-c2cccs2)ncc1-c1nnnn1-c1ccc(Cl)cc1 | ? | ? | 16µM* | ? | 2.9µM* | 4.1µM*
CCc1ccc(-n2cc(-c3ccc(F)cc3)[n+]3c2SCCC3)cc1 | ? | ? | i | 9.2µM* | 1.8µM* | 4.6µM*
Clc1ccc2c(N/N=C/c3ccc(Br)cc3)ccnc2c1 | ? | ? | i | ? | ? | ?
CCN1CCCc2cc(CN(CCN3CCOCC3)C(=S)Nc3ccc(C)cc3)ccc21 | -16% | 0% | ? | i | 18µM* | 29µM*
Cc1ccc(CNC(=O)NCc2noc3ccc(C)cc23)cc1 | nt | nt | i | i | ? | ?
Cc1[nH]c2ccc(-c3nnc(SCC(=O)NCc4ccco4)n3Cc3ccccc3)cc2c1C | -27% | ? | i | ? | 23µM* | ?
CS(=O)(=O)N(Cc1ccccc1)c1ccc(C(=O)Nc2cccc(Cl)c2)cc1 | nt | nt | i | i | 15µM* | ?
CC(=O)Nc1ccc2ccccc2c1[N+](=O)[O-] | -1% | 12% | i | i | -15% | -3%
Cc1ccc(-c2nc(SCC(=O)NCC3CCCO3)c(-c3ccc(Cl)cc3)[nH]2)cc1 (configuration not stated) | 15% | 3% | i | i | 21µM* | ?
CN(CC(=O)Nc1ccccc1Cl)C(=O)COC(=O)Cc1c(F)cccc1Cl | 7% | -1% | i | i | 12% | -2%
CN(C)N1C(N)=C(C#N)C(c2cccnc2)C2=C1CCCC2=O (configuration not stated) | 13% | 5% | i | i | -1% | 13%
COc1cc(C(O)c2nc(-c3cccs3)cs2)ccc1F (configuration not stated) | -19% | -8% | i | i | ? | ?
CC(Sc1nc(N(C)C)nc(N2CCOCC2)n1)C(=O)Nc1ccccc1 (configuration not stated) | 2% | 3% | i | i | 7.3µM* | -26%
CC(CNC(=O)C1CCN(Cc2cc3ccccc3n2Cc2ccccc2)CC1)c1ccccc1 (configuration not stated) | nt | nt | i | i | 16µM* | 23µM*
CC1(C(=O)NCCc2ccccc2)Cc2c(-c3cccc(C(N)=O)c3)ccnc2O1 (configuration not stated) | ? | -30% | i | ? | 18µM* | ?
COc1ccc(S(=O)(=O)NCc2ccncc2)cc1NC(=O)c1ccc(Cl)cc1 | -4% | -20% | i | i | 15µM* | 16µM*
COc1ccc2nccc(/C=C/c3ccc(N(C)C)cc3)c2c1 | nt | nt | i | i | 11µM* | ?
S=C(NCc1ccccn1)Nc1cccc(Cl)c1 | -4% | 2% | i | i | ? | ?
COc1ccc(/C=C(\NC(=O)c2ccccc2Cl)C(=O)NCCCC(=O)O)cc1 | 2% | 11% | i | ? | 0% | 24%
O=C(C[n+]1cc(Br)cc(Br)c1)c1ccc2c(c1)CCCC2 | nt | nt | i | i | ? | ?

Screens as filed in PubChem.
